“And” between values parts separate entries of the source, which are not always exact repeats. Equal values may be shown once. This is part of a sample that, as a whole, favours compounds with a hit. Of some 83,000 tested, about 20% had one in any assay.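 Results are percent growth after 48 hours of single-concentration exposure. 100 means growth as in untreated cells, lower positive values show inhibition; negative values down to -100 show cell death.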 Values without a mark were called inactive. The source made the active and inactive calls.
Test system: OVCAR-5 ovarian
Assay: NCI-60 one-dose screen, 48 h (100 = growth as untreated, 0 = no growth, -100 = all killed)
Conditions: 10 µM
Experimental: Growth inhibition of the OVCAR-5 human tumor cell line is measured as a screen for anti-cancer activity. Cells are grown in 96 well plates and exposed to the test compound for 48 hours. Compounds are tested at a single concentration, which is 10^-5 M for most compounds. The reported endpoint is percent growth (GI% or GIPRCNT), where numbers from 0 - 100% represent growth inhibition, and numbers from -100% - 0 represent cell death. For example, a value of 40 represents 60% growth inhibition. A value of 0 means no net growth occurred over the course of the experiment. A value of -40 indicates 40% of cells at the beginning of the experiment died by the end of the experiment. A value of -100 means all cells are dead at the end of the experiment.
NCI-60 Human Tumor Cell Lines Screen was performed using the standard one-dose NCI protocol, which is described in more detail at https://dtp.cancer.gov/discovery_development/nci-60/default.htm.
Compounds with GIPRCNT values below 10 were considered active. Activity score was based on GIPRCNT using the following formula: […]
Score is 0 for GIPRCNT values of 100 or above, 50 for GIPRCNT values of 0, and 100 for GIPRCNT values of -100.

SMILES	growth
N#CCc1ccccc1	101%
Oc1ccccc1-c1ccccc1	105% and 109%
O=C(CCl)Nc1ccc(Cl)cc1	53.5%
O=[N+]([O-])c1ccc(N(CCO)CCO)c2c1no[n+]2[O-]	18.5%
COc1cc(/C=C(/C)[N+](=O)[O-])ccc1O	83.5% and 60.3%
CC(C)c1cc([N+](=O)[O-])cc([N+](=O)[O-])c1O	107%
COc1cc([N+](=O)[O-])c2ncccc2c1[N+](=O)[O-]	124%
CCOP(=O)(OCC)/C(C#N)=C/c1ccc(Br)cc1	90.7%
C/C1=C\[C@H](C)C[C@H](C)OC(=O)C[C@H](c2ccc(O)cc2)NC(=O)[C@@H](Cc2c(Br)[nH]c3ccccc23)N(C)C(=O)[C@H](C)NC(=O)[C@@H](C)C1	-35.1% (active)
COc1cc([C@@H]2c3cc4c(c(O)c3C[C@H]3COC(=O)[C@@H]32)OCO4)cc(OC)c1OC	32.8%
C#CC1(O)CCC(C(C)(C)C)CC1 (stereo not given)	105%
COC(C(=O)C(O)C(C)O)C1Cc2cc3cc(OC4CC(OC(C)=O)C(OC5CC(O)C(OC)C(C)O5)C(C)O4)cc(O)c3c(O)c2C(=O)C1OC1CC(OC2CC(OC3CC(C)(O)C(OC(=O)C(C)C)C(C)O3)C(O)C(C)O2)C(O)C(C)O1 (stereo not given)	-43.5% (active)
Oc1c(I)cc(I)cc1I	98.6%
COC12c3c(C)cc(O)c4c(=O)occ(c34)C(=O)C1C13COC(=O)c4c(O)cc(C)c(c41)C(=O)C2C3OC(C)=O (stereo not given)	91.4%
NC(=O)c1cc([N+](=O)[O-])c(Cl)c([N+](=O)[O-])c1Cl	78.2%
CC/C(=C/c1ccc(OC)cc1)[N+](=O)[O-]	10.9%
[O-][n+]1ccccc1S	59.1%
COc1ccc(/C=C\[N+](=O)[O-])cc1OC	110% and 79.4%
C=C1C(=O)O[C@@H]2C[C@@H](C)[C@@H]3C=CC(=O)[C@@]3(C)[C@@H](O)[C@H]12	5.71% (active)
Cn1c(O)c(N=O)c(=O)n(C)c1=O	116% and 98.1%

SMILES	growth
O=C(CBr)Nc1ccc(Cl)cc1	66.6%
[Cl][Hg][c]1ccc(Cl)s1	28.2%
CC(C)(C)OOC(=O)/C=C\C(=O)OOC(C)(C)C	99.3%
CC(=O)Nc1c2sscc-2n(C)c1=O	-60.4% (active)
ClCc1ccc2ccccc2n1	83.4%
CC(Cc1ccc2c(c1)OCO2)NN (stereo not given)	100%
CC(=O)[O][Hg][c]1c(C)c(C)cc(C)c1C	-9.8% (active)
Cc1cc([N+](=O)[O-])c2ccccc2[n+]1[O-]	20.9% and 13.3%
O=[N+]([O-])/C=C/c1ccc(Cl)cc1[N+](=O)[O-]	75.2%
COc1cc(/C=C/[N+](=O)[O-])cc(Br)c1OC	65.4%
COC(=O)C1C(O)C(C)C(O)C(C)/C=C\C=C(C)C(=O)Nc2c(C)c(OC(C)=O)c3c(c2O)C(=O)C(C)=C2OCOC(=C23)C(C)=CC(C)(O)C(O)C(C)C1O (stereo not given)	77%
COc1ccccc1/C=C/[N+](=O)[O-]	85.6%
[Cl][Hg][c]1ccc2ccccc2c1	-13.7% (active)
C/C(=C\c1ccc(Cl)c(Cl)c1)[N+](=O)[O-]	108% and 104%
COc1cc(/C=C\[N+](=O)[O-])ccc1O	93.6% and 105%
C[C@@H]1C[C@@H]([C@H](O)CC2CC(=O)NC(=O)C2)C(=O)[C@@H](C)C1	8.45% (active)
COc1cc2c(cc1OC)C13CCN4CC5=CCOC6CC(=O)N2C1C6C5CC43 (stereo not given)	98.2% and 83.9%
CS(=N)(=O)CCC(N)C(=O)O (stereo not given)	85.3%
CCOP(=O)(OCC)C(O)c1ccccc1Cl (stereo not given)	87.2%
COC12C(COC(N)=O)C3=C(C(=O)C(C)=C(N)C3=O)N1CC1C2N1C (stereo not given)	67.5%
